Screens: PubChem, Broad Institute
These entries were drawn from the full list.
aSyn 5UTR act: Activators working through SNCA 5'UTR binding (MLPCN); actives 7.1% (n = 300,000); activity score, % (tested at 7.5 µM), hits read low; alpha-synuclein 5'UTR reporter, activators screen; in the data active = activity score below about -60%
Active calls of the source: *.

SMILES	aSyn 5UTR act
CCc1ccc(/C=C/C(=O)c2cc(Br)ccc(=O)c2O)cc1	72
CCCOc1ccc(CNC(=O)Cc2cccs2)cc1	-98*
O=C1/C(=C/c2cccc3ccccc23)CCCc2ccccc21	-106*
O=C(COC(=O)c1cc(Cl)ccc1O)c1ccc2c(c1)OCO2	-122*
O=C(/C=C/c1ccccc1)NCCC1=CCCCC1	-194*
CCOCC(=O)Nc1c(C(=O)Nc2ccc(OC)cc2OC)oc2ccccc12	-82*
NC(=O)c1ccsc1NC(=O)COc1ccccc1	-136*
O=C(Nc1ccccc1)N1CC=C(c2ccccc2)CC1	-177*
Cc1cc(C)c(C#N)c(SCc2nc3ccccc3[nH]2)n1	-173*
CC(=O)Nc1ccc(-c2csc(N/N=C(/C)c3ccccc3)n2)cc1	-102*
O=C(NC(=S)Nc1ccccc1)C1CCCCC1	-63*
CCOC(=O)c1ccc(NC(=O)C2C3CCCCC32)cc1 (configuration not stated)	-184*
CCOC(=O)c1cc2ccc3ccccc3c2s1	-169*
Cc1ccc(-c2ccc(/C=C3\SC(N4CCOCC4)=NC3=O)o2)cc1	-72*
Cc1nc2ccccc2c(=O)n1/N=C/c1cccs1	-79*
COc1ccc(-c2ncc3ccccn23)cc1	-142*
Cc1ccc(-c2noc(CSc3ccccc3)n2)cc1	-84*
Cc1[nH]c2ccccc2c1/C=C/c1nc2ccccc2c(=O)[nH]1	-98*
CN(C)c1ccc(/C=N\Nc2ccccn2)cc1	-232*
CC(=O)c1sc2c(c1OC(=O)c1ccc(Cl)cc1Cl)c(=O)n(-c1ccccc1)c(=S)n2-c1ccccc1	101
NNC(=O)c1cccc(COc2ccc3c(c2)CCC3)c1	71
Oc1c(C(Nc2nc3ccccc3s2)c2ccco2)ccc2cccnc12 (configuration not stated)	66
O=C(Nc1nnc(C23CC4CC(CC(C4)C2)C3)s1)c1ccco1	-89*
Cc1nc2nc(-c3ccccc3)nn2c(C)c1C	-105*
CCn1c2ccccc2c2cc(NC(=O)N3CCOCC3)ccc21	-84*
SMILES	aSyn 5UTR act
Cc1ccccc1NC(=O)c1nnn(-c2ccc3c(c2)OCCO3)c1N	-135*
Clc1ccc(/C=C/c2nc3ccccc3[nH]2)cc1	61
Cc1c(NC(=S)NC(=O)Cc2ccccc2)cccc1C(=O)O	-79*
Nc1ncnc(N)c1N=Nc1ccccc1	112
COc1ccc(NC(=S)NC(=O)/C=C/c2cccs2)cc1	-73*
COCCNC(=O)c1cc(-c2ccc(Cl)c(Cl)c2)on1	-78*
O=C(Nc1cccnc1Cl)c1ccc(Cl)cc1	-148*
Cc1ccc(-n2c(C)cc(C(=O)COC(=O)c3c(C)noc3C)c2C)cc1	-199*
Cc1ccc(NC(=O)C2C3C=CC4(CN(Cc5cccnc5)C(=O)C24)O3)cc1 (configuration not stated)	-80*
NC(N)=Nc1nc(C2COc3ccccc3O2)cs1 (configuration not stated)	-64*
C/C(=N\OC(=O)c1cccc(C(F)(F)F)c1)c1sc(-c2ccccc2)nc1C	-119*
O=C(Nc1nc2ccccc2s1)C1CCCO1 (configuration not stated)	-132*
O=C(NC(=S)Nc1ccc(Br)cc1)C1CCC1	-95*
NC(=O)c1c(NC(=S)Nc2ccccc2)sc2c1CCCC2	-67*
CCOC(=O)c1ccc(NCCOC)c([N+](=O)[O-])c1	-91*
COc1ccc(NC(=O)C/C(C)=N/NC(=O)c2cccs2)c([N+](=O)[O-])c1	-111*
NCCNC(=O)c1c(NC(=O)c2ccccc2)sc2c1CCCC2	-125*
Cc1cnc(NC(=O)c2sc(Nc3ccccc3)nc2N)o1	-115*
Cc1ccc(/C=N/Nc2ccc(C(=O)O)cc2)o1	-70*
O=C(c1ccccc1)c1cccc(NC(=O)c2ccco2)c1	-120*
CCC(=O)Nc1c(C(=O)Nc2cccc(OC)c2)oc2ccccc12	-123*
O=C(Nc1ccc(N2CCOCC2)cc1)c1cc2c(s1)CCCC2	-69*
O=C(CSCc1ccccc1)N=Nc1c(O)[nH]c2ccccc12	-79*
COc1ccc2c(c1)O/C(=C\c1sccc1C)C2=O	-198*
Cc1[nH][nH]c(=O)c1C(c1c(C)[nH][nH]c1=O)c1cn(Cc2ccc(Cl)c(Cl)c2)c2ccccc12	90
SMILES	aSyn 5UTR act
Cc1[nH]n(-c2ccccc2)c(=O)c1N=Nc1ccc2c(c1)OCO2	-214*
Cc1ccn2cc(-c3ccc(NC(=O)c4ccco4)cc3)nc2c1	-95*
O=c1c2ccccc2nnn1CSc1nc2ccccc2[nH]1	-173*
Cc1cccc2nc(COc3ccc4ccccc4c3Br)cn12	-203*
Cc1cc(C)nc(N/N=C/c2ccccc2Cl)n1	-88*
COc1ccc(C(=O)Nc2cc(OC)cc(OC)c2)cc1	-62*
COc1ccccc1N1CCN(C(=O)CSc2ncccc2-c2nc3ccccc3[nH]2)CC1	-68*
Clc1ccc(-c2nnc(-c3ccc(Br)o3)o2)c(Cl)c1	-192*
COc1ccc(S(=O)(=O)N2c3cc(Cl)ccc3Oc3nc4ccccc4nc32)cc1	100
Cc1ccc2nc(-c3ccc(NC(=O)CN4CCN(c5ccccn5)CC4)cc3)sc2c1	-146*
C/C(=N\NC(=O)c1c([N+](=O)[O-])c(C)nn1C)c1ccc(NC(=O)c2ccc(C)o2)cc1	-104*
Cc1ccc(S(=O)(=O)/N=C(/NNC(=O)c2cccc(Cl)c2)c2ccccc2)cc1	-101*
O=[N+]([O-])c1ccc(/C=N/Nc2ccccn2)cc1	-188*
CNC(=S)N/N=C/c1c(C)nn(-c2ccccc2)c1Cl	-89*
Cn1nc(OC(=O)Nc2ccccc2)cc1C(F)(F)F	-123*
CC(C)c1ccc(NC(=O)CCc2ccccc2)cc1	-389*
O=C(CCCc1ccccc1)N1CCN(C2CCCCC2)CC1	-115*
CCOC(=O)C1CCN(S(=O)(=O)c2c(Cl)ccc3nonc23)CC1	-309*
O=C(c1ccc2c3n(nc2c1)-c1ccc(Cl)cc1CO3)N1CCCCC1	-138*
CC1(C)CN(c2ccc(N3CC(C)(C)C3=O)cc2)C1=O	-70*
O=C(Nc1ccccc1F)n1ncc2cc(Cl)ccc21	-73*
Cc1ccc(C(C)(C)NC(=O)C2CCC(=O)N(C3CCCCCC3)C2)cc1 (configuration not stated)	-147*
Nc1c(C(=O)Nc2ccc3c(c2)OCCO3)nnn1Cc1cccc(F)c1	-176*
CC1CCCCN1C(=O)CSc1nc2ccsc2c(=O)n1Cc1ccccn1 (configuration not stated)	-120*
COCc1cc(C)nc2sc(C(=O)Nc3cccc(OC)c3)c(N)c12	-192*
SMILES	aSyn 5UTR act
Cc1ccnc(Sc2ccc([N+](=O)[O-])cn2)n1	-72*
CCCCCCCCCn1c2c(c(=N)c3c1CCC3)CCC2	86
COc1ccc(-c2nnc(SCC(C)C)o2)cc1	-102*
Clc1nnc(N/N=C/c2ccccc2)c2ccccc12	-268*
CC(C)NC(=O)c1cc(-c2ccc3c(c2)OCO3)on1	-110*
O=C1N=C(N2CCOCC2)S/C1=C1\C(=O)N(Cc2ccccc2)c2ccccc21	-193*
CN(C)c1ccc(C(CN)c2c[nH]c3ccccc23)cc1 (configuration not stated)	-97*
CCOc1ccccc1-n1c(SCC(=O)Nc2ccc(CC)cc2)nc2n[nH]c(C)c2c1=N	84
Cc1cc(C2=NNC(=NCCc3ccccc3)SC2)c(C)n1CC1CCCO1 (configuration not stated)	-147*
N=c1oc2ccc(Cl)cc2cc1C(=O)Nc1ccc(F)cc1	-68*
